± gives the standard deviation of the averaged measurements. The full ranking holds about 33,000 sequences; the median of “E-score (rank enrichment, -0.5 to 0.5)” is about -0.0028, and the highest 2% start at about 0.23. What follows is part of a selection rich in the highest values, with near analogues and random picks from the rest.

In the test the test system is 2Sb-muMax20 (muMax20 with two 1,3-bis(methyl)benzene Cys staples, A13C/A17C and Q88C/A92C, C-terminal Lys). Kind of test: PBM 8-mer E-score (E-score (rank enrichment, -0.5 to 0.5)); higher = stronger preferential binding. On the procedure: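 Protein binding microarray (universal PBM chip covering all 10-mers in fixed probe flanks) with chemically synthesized human Max(13-93) bHLH-LZ analogs (not full-length Max) bearing noncanonical residues (hArg, Tha, Aib, Nle at 65) and aromatic Cys staples. Read-out per 8-mer (and its reverse complement): E-score (rank-based enrichment, -0.5 to 0.5) and Z-score of median probe intensity.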
Regarding CGCCCCCA, the “PBM 8-mer E-score” value came out at -0.0972 ± 0.11.
The same measure for CCTAAACC: 0.0137 ± 0.051; for ATATTATA: 0.242 ± 0.052.
Turning to AACCCCAT, the “PBM 8-mer E-score” value came out at 0.156 ± 0.03.
The same measure for ATAGATAC: 0.239 ± 0.02.
The same measure for GATTACCC: 0.093 ± 0.041; for ATGGGGTG: 0.238 ± 0.0055; for ATTACACC: 0.254 ± 0.06.
Under CCGCTGGC stands -0.26 ± 0.0032; under CCCATCAA, 0.12 ± 0.019.
On to GCGTGTTA, for which the “PBM 8-mer E-score” value was 0.0351 ± 0.018.
Under GGCTCCGA stands -0.22 ± 0.014; under ACACTACG, 0.0974 ± 0.045.
The same measure for GAACGATA: 0.0756 ± 0.039; for AGAGACCA: 0.0299 ± 0.014.
The same measure for ATCTAGGG: 0.171 ± 0.013; for AACACGTC: 0.0373 ± 0.11; for AATTGTAC: 0.2375 ± 0.0016.
On to ATTATTTG, for which the “PBM 8-mer E-score” value was 0.197 ± 0.0069.
Under CCGAGAGC stands -0.304 ± 0.02.
The same measure for ATGCCATC: 0.134 ± 0.0047.
Under ACACATGG stands 0.145 ± 0.08.
As for TTATTGAA, the “PBM 8-mer E-score” value was found to be 0.3 ± 0.015.
Under CATACGTA stands 0.3021 ± 0.0027; under AGGAACTG, -0.188 ± 0.049; under CGTAACAG, 0.177 ± 0.013.
The same measure for GCATGTGA: 0.159 ± 0.02; for AGCCAACC: 0.106 ± 0.0086; for ACCGGGCA: -0.237 ± 0.053.
As to CGATTGAC, the “PBM 8-mer E-score” value was determined as -0.0145 ± 0.035.
The same measure for CAAATACA: 0.23 ± 0.0088; for ACTTCAGA: -0.161 ± 0.095; for TCACACCA: 0.0297 ± 0.027.
Under AGTACGTG stands 0.0987 ± 0.039; under ATGCAATA, 0.269 ± 0.021.
Under AAGGGGTG stands 0.117 ± 0.065; under ATGTGTAC, 0.107 ± 0.014.
GCAGCACC: the “PBM 8-mer E-score” value is -0.116 ± 0.057.
Under CGTGCACA stands 0.123 ± 0.094; under CAGGATAG, 0.0195 ± 0.012.
Under CTCGTGCA stands 0.0182 ± 0.011; under AATTTGAT, -0.0177 ± 0.068; under GCGCGCGC, 0.3223 ± 0.00078.
Consider AGGGGTGG, for which the “PBM 8-mer E-score” value was found to be 0.287 ± 0.046.
Under AAACCCCA stands 0.232 ± 0.033; under ATACTACG, 0.0847 ± 0.053.
Under CGGCCCAA stands -0.0811 ± 0.15; under GTTCAGGA, -0.184 ± 0.021.
The same measure for CTATATTA: 0.153 ± 0.015; for ATAAATAA: 0.111 ± 0.012; for CTATATCC: 0.217 ± 0.014.
On to ACGTGGCC, for which the “PBM 8-mer E-score” value was determined as -0.0906 ± 0.018.
The same measure for CGTGGCAG: -0.0638 ± 0.045.
For the sequence CCATACCG, the “PBM 8-mer E-score” value is 0.0521 ± 0.016.
Under CTTGGGAA stands -0.0626 ± 0.05.
Under ATATCCTC stands 0.262 ± 0.054; under ACATCGGT, -0.142 ± 0.022.
The same measure for ACCCACCG: 0.0752 ± 0.014; for ATACAGTG: 0.237 ± 0.028.
As for CATTAGCC, the “PBM 8-mer E-score” value stood at -0.0287 ± 0.08.
Under ATAACGTC stands 0.0413 ± 0.0089; under ACCTTTAT, 0.02821 ± 0.00021.
The same measure for GTGTACAA: 0.216 ± 0.039; for GCTCTGCA: -0.0815 ± 0.037.
Regarding CACTATAA, the “PBM 8-mer E-score” value turned out to be -0.0514 ± 0.028.
Under ATACAAAT stands 0.148 ± 0.12; under ATTTTAGA, 0.0196 ± 0.021; under ATATTCAC, 0.193 ± 0.047.
Under CGGTGTAA stands -0.0426 ± 0.082.
For the sequence ATTAATGA, the “PBM 8-mer E-score” value was 0.278 ± 0.055.
For the sequence GGAATGCA, the “PBM 8-mer E-score” value was 0.038 ± 0.021.
The same measure for CGCTAGCA: -0.253 ± 0.03; for ATAACTTG: 0.253 ± 0.032.
The same measure for ATTGTCTC: -0.0946 ± 0.028; for CGGATTCC: -0.0954 ± 0.031; for GGGAATAC: 0.0722 ± 0.022.
Take ATCGCGAA: the “PBM 8-mer E-score” value was found to be 0.0277 ± 0.02.
Regarding ATAAGACC, the “PBM 8-mer E-score” value is 0.114 ± 0.078.
Under AACATACG stands 0.273 ± 0.019; under TAACGATA, 0.261 ± 0.025; under ATAGCGAA, 0.0983 ± 0.034.
The same measure for GCACGTTA: 0.1 ± 0.012.
As for AATACGAT, the “PBM 8-mer E-score” value is 0.0313 ± 0.056.
Under AATATCGT stands 0.091 ± 0.0052.
Consider ATTTAAAC, for which the “PBM 8-mer E-score” value amounted to 0.167 ± 0.021.
Consider GAAGGGGC, for which the “PBM 8-mer E-score” value was 0.128 ± 0.0016.
The same measure for GGCGCAAC: -0.0786 ± 0.013; for ACGGTGAG: -0.0622 ± 0.023; for AAGTATTA: 0.157 ± 0.094.
Turning to CTATGCGC, the “PBM 8-mer E-score” value came out at -0.0257 ± 0.0089.
The same measure for ACAACCAC: 0.076 ± 0.093.
Under CTATTTCA stands 0.135 ± 0.01.

Values taken from the supplement of paper PMC12636033.
